We go through ten compounds from ChEMBL document CHEMBL3988442, “University of Dundee, Small-Polar-MMV Screening Library” (2021).

What all share (design): scale not given: direction of the effect not stated beside the values
Test [1] deals with Protein translocase subunit SecA (Escherichia coli (strain K12)) (UniProt P10408). Nature of the test: Assay to Identify E. coli SecA ATPase Inhibitors. Format: functional. The note with it: 30 µM.
The target in test [2] is T1, Ubiquitin-activating enzyme e1, putative (Leishmania donovani (strain BPK282A1)) (UniProt E9BSI1).
T1 sequence (whole entry): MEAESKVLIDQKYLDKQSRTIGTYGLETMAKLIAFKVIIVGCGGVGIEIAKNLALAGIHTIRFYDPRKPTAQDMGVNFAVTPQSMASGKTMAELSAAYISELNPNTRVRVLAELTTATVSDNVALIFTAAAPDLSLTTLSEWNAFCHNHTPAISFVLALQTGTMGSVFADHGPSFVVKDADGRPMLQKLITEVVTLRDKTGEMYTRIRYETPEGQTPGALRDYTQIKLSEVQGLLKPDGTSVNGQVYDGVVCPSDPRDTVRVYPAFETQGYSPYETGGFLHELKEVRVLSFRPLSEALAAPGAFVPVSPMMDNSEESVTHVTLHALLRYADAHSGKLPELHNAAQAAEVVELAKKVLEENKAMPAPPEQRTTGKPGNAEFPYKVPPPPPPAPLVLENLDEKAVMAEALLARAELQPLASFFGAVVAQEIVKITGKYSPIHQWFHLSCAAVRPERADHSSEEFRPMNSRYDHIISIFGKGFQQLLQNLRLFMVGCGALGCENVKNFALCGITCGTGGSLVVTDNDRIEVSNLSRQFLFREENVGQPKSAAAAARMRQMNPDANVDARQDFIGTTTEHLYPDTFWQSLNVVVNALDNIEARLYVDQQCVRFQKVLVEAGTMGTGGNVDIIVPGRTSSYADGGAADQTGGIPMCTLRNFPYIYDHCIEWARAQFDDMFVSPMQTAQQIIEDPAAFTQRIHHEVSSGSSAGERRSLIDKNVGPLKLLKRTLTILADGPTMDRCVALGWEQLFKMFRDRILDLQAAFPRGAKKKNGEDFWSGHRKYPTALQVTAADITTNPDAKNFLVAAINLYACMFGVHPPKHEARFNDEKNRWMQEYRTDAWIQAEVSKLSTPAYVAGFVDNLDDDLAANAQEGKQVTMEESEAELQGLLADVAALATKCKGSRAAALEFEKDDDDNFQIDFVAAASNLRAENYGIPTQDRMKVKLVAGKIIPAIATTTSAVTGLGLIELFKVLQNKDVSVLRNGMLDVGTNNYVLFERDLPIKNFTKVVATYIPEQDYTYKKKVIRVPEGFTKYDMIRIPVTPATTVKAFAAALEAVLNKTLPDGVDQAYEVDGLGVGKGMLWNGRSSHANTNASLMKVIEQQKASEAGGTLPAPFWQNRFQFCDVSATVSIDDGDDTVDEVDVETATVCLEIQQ
Put plainly: Leishmania donovani Ubiquitin Activating Enzyme (LdE1). Format: functional. The note with it: 30 µM.

Test [3] deals with AMP-activated protein kinase, AMPK (Homo sapiens) (UniProt P54646+O43741+P54619+Q9UGJ0+Q9Y478+Q13131+Q9UGI9). Put plainly: AMP-dependent Kinase enzyme assay. An in vitro enzyme assay that detects ADP turnover that is directly proportional to AMPK activity. This uses naive AMPK that is activated during the assay with MK-8722. The note with it: 30 µM. It counts as functional.
Test [4] concerns the target Sialic acid-binding Ig-like lectin 9 (Homo sapiens) (UniProt Q9Y336). Put plainly: Hs-Siglec9 ALPHAscreen SOP 20170721. The note with it: 10 µM. On the technique in general: Bead proximity is the source of the signal in Alpha formats.
A further test has as its system Trypanosoma cruzi. Put plainly: Trypanosoma cruzi phosphomannomutase and mannose-1-phosphate guanylyltransferase assay. Format: functional. The note with it: 10 µM.
Test [5] concerns the target T2, Arginase-2, mitochondrial (Homo sapiens) (UniProt P78540).
T2 sequence (whole entry): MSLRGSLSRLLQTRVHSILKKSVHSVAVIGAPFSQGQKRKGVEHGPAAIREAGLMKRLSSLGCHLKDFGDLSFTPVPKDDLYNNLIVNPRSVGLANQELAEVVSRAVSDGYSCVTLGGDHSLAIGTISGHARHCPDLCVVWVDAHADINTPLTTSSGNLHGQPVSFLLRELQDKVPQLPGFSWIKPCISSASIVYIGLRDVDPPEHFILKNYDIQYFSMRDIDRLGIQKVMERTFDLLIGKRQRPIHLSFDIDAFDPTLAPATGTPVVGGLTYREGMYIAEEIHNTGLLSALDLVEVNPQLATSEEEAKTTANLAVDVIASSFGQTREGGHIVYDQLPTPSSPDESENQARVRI
Put plainly: in vitro enzyme assay to detect the production of urea directly proportional to the activity of Arginase II. Further: in the data most compounds retested in dose-response had high values. The note with it: 33.3 µM. It counts as functional.

In test [6] the target is T3, Proteasome subunit beta (Trypanosoma cruzi) (UniProt O96673).
T3 sequence (whole entry): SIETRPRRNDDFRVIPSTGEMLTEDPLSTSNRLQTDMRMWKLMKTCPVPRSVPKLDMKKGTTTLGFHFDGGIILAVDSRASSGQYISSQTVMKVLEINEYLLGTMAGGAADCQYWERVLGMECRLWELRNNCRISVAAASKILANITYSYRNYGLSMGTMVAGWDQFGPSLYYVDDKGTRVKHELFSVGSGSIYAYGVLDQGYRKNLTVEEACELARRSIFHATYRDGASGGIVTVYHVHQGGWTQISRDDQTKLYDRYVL
Nature of the test: Trypanosoma cruzi proteasome chymotrypsin-like activity (TcProtChymo) assay. Further: in the data most compounds retested in dose-response had high values. Format: functional. The note with it: 9.37 µM.

The species named for a further test is Homo sapiens. Put plainly: To identify inhibition of the IFN signalling (Jak-Stat) pathway via expression of an eGFP reporter gene under the control of an IFN-stimulated response element (ISRE) containing MxA promoter. It counts as functional. The note with it: 30 µM. On the technique in general: A reporter such as luciferase makes a cellular process visible.

Test [7] deals with T4, Tyrosyl-tRNA synthetase, putative (Trypanosoma cruzi (strain CL Brener)) (UniProt Q4DSP6).
T4 sequence (whole entry): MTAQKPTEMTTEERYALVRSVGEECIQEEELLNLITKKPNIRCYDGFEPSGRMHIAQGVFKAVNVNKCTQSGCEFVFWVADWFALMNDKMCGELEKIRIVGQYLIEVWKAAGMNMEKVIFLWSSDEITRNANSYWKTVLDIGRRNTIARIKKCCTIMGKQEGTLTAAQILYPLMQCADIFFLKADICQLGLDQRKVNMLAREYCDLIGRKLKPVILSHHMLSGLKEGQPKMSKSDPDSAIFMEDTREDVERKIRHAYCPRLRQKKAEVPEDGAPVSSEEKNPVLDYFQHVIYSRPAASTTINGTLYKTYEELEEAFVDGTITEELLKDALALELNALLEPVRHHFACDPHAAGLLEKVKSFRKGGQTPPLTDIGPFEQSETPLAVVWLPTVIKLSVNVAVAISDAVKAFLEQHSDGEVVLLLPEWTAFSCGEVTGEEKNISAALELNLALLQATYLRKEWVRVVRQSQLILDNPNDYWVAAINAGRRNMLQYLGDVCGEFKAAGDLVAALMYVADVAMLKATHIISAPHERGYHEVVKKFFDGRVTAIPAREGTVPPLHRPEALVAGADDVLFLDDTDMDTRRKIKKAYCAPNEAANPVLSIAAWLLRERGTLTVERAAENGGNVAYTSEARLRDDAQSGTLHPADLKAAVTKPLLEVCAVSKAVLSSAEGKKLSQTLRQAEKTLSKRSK
Nature of the test: Trypanosoma cruzi tyrosyl tRNA synthetase (TcYRS) _High Tyrosine SOP. Further: in the data most compounds retested in dose-response had high values. The note with it: 30 µM. It counts as functional.

The target of test [8] is T4, Tyrosyl-tRNA synthetase, putative (Trypanosoma cruzi (strain CL Brener)). Nature of the test: Trypanosoma cruzi tyrosyl tRNA synthetase (TcYRS) SOP. Format: functional. The note with it: 30 µM.
For test [9], the target named is Chromo domain-containing protein 1 (Saccharomyces cerevisiae (strain ATCC 204508 / S288c) (Baker's yeast)) (UniProt P32657). Put plainly: ScCHD-1 Enzyme Inhibition Assay. Further: in the data most compounds retested in dose-response had high values. It counts as functional. The note with it: 30 µM.

For some assays here: Entries with a potency or affinity are not part of this list.

Chain of Chromo domain-containing protein 1 (Saccharomyces cerevisiae (strain ATCC 204508 / S288c) (Baker's yeast)) (P32657 whole entry, the tested form may be a part): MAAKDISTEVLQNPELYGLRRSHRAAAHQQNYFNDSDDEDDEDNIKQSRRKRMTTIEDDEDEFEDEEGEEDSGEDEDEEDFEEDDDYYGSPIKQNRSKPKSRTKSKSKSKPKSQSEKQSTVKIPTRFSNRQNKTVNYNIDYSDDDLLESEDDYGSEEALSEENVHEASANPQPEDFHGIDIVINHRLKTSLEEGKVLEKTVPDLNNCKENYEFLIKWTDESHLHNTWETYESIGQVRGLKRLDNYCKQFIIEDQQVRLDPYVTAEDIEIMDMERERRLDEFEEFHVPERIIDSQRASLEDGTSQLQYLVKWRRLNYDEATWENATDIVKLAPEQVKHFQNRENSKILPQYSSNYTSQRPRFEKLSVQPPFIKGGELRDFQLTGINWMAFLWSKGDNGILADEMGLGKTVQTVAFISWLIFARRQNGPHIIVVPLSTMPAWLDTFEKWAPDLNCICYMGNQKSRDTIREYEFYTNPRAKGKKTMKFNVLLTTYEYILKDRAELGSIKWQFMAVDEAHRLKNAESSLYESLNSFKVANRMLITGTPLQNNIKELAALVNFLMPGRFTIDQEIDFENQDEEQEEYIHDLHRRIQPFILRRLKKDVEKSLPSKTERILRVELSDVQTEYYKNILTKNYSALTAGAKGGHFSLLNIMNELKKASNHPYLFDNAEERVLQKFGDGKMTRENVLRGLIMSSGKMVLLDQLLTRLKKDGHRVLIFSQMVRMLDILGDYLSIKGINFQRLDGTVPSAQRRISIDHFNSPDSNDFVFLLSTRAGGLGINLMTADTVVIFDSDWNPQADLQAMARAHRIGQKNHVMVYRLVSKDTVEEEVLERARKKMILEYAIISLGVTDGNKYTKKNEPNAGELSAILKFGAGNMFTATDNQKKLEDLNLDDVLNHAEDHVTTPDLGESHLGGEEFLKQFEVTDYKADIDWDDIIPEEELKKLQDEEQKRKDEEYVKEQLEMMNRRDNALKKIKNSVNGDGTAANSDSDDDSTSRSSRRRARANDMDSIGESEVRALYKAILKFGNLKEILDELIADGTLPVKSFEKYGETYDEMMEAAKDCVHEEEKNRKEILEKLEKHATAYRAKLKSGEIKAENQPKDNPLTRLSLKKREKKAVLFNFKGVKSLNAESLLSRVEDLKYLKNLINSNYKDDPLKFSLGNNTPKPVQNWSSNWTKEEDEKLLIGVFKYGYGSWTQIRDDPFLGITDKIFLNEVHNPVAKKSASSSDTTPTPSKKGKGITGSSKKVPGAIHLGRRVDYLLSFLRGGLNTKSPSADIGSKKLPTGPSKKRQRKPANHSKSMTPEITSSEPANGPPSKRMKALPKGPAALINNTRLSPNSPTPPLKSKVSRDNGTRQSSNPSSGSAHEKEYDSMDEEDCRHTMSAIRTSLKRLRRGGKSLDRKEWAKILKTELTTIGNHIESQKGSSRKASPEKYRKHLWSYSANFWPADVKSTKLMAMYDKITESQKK
Chain of Protein translocase subunit SecA (Escherichia coli (strain K12)) (P10408 whole entry): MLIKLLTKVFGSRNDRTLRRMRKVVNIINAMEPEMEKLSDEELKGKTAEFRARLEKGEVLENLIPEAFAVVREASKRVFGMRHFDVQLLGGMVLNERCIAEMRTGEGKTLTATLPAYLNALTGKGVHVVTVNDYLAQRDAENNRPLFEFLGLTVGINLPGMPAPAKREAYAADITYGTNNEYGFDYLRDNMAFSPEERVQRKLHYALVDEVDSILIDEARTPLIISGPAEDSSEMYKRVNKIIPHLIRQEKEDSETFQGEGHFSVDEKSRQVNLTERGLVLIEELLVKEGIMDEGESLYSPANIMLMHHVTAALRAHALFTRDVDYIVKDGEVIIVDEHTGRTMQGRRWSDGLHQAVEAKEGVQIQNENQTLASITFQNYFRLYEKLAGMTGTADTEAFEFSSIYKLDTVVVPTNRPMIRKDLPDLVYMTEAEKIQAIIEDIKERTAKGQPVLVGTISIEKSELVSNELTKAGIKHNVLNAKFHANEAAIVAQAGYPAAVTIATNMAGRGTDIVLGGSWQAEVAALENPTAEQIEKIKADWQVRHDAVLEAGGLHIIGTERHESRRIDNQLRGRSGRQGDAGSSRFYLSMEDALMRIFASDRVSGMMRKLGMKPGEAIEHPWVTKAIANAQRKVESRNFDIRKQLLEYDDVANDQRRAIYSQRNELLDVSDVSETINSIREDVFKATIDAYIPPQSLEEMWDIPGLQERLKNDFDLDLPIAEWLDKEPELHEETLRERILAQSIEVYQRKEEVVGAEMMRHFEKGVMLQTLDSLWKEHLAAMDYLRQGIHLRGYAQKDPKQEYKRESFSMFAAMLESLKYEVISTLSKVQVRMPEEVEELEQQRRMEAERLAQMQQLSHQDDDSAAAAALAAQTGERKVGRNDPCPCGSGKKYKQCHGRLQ
Chain of Sialic acid-binding Ig-like lectin 9 (Homo sapiens) (Q9Y336 whole entry): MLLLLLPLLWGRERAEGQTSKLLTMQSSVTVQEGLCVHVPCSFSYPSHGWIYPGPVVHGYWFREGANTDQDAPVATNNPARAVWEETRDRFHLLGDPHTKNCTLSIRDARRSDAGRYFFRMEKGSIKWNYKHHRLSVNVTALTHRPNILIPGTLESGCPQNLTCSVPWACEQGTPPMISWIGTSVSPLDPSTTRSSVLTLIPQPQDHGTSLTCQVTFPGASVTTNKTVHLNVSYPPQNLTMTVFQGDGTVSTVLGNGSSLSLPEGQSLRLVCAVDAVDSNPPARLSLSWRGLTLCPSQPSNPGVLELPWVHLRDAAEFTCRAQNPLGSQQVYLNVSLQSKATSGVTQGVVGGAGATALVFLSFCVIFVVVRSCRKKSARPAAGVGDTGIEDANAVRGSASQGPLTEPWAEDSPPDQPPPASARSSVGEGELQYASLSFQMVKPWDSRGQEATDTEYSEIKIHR

`CS(=O)(=O)N[C@@H]1CN(C(=O)c2ccccn2)[C@@H]2CCCO[C@@H]21`: the Percent Effect in [1] was -5.18%; in test [2], 5.41%; in test [3], 4.88%; in test [4], 2.32%; in the test on Trypanosoma cruzi, -0.489%; in [5] it was 2.87%. Also, the Percent Effect is 18.4% in [6]; -7.84% in the test listed under Homo sapiens; 4.32% in test [7]; 7.69% in test [8]; -0.379% in test [9].

In the case of `O=C(NCc1ccccn1)[C@@H]1COC[C@H]2CN(C3CCOCC3)C[C@H]21`, the Percent Effect in [1] is 4.15%; in [2] it was 8.11%; in test [3], 9.79%; in [4], -14%; in the test on Trypanosoma cruzi, -7.33%; in [5], 4.78%. Moreover, the Percent Effect is 12.7% in test [6]; 11.2% in the test filed under Homo sapiens; 5.41% in [7]; 10.3% in test [8]; -2.43% in test [9].

In the case of `Cn1cccc1CN1CCC2(CCCN(C(=O)c3cnccn3)C2)C1` (stereo not given), the Percent Effect in [1] was 0.875%; in [2], 7.79%; in [3] it was -0.756%; in [4] it was -13.7%; in the test with Trypanosoma cruzi it was -10.8%; in test [5] it was 11%. The Percent Effect was 14.4% in test [6]; 29.7% in the test filed under Homo sapiens; -2.12% in test [7]; -1.28% in test [8]; -9.31% in test [9].

As for `CC(=O)Nc1nc(C(=O)N2CCCC(n3nc(C)cc3C)C2)cs1` (stereo not given), the Percent Effect in [1] was -5.42%; in [2], 0%; in [3] it was 5.38%; in test [4], -3.57%; with Trypanosoma cruzi, -5.13%; in [5], -1.8%. Moreover, the Percent Effect was -7.02% in test [6]; -2.38% in the test listed under Homo sapiens; -2.46% in test [7]; -11.1% in test [8]; 5.41% in test [9].

With `CCc1ccc(NC(=O)N2C[C@H]3C[C@H](C(=O)NC)[C@@H](C2)O3)cc1`, the Percent Effect is 0.946% in [1]; 2.6% in [2]; 6.04% in test [3]; -3.01% in test [4]; -0.0986% in the test with Trypanosoma cruzi; 0.645% in test [5]. The Percent Effect is 5.4% in [6]; 11.2% in the test listed under Homo sapiens; 1.06% in test [7]; 6.41% in [8]; 93.4% in [9].

For the compound `COCCN(Cc1ccoc1)C(=O)c1cccnc1SC`, the Percent Effect in [1] was -1.15%; in test [2] it was 5.2%; in test [3], 9.17%; in [4], 2.43%; in the test with Trypanosoma cruzi, -4.24%; in test [5], 7.1%. Further, the Percent Effect was 1.04% in test [6]; 1.32% in the test listed under Homo sapiens; 3.17% in [7]; 6.41% in [8]; -5.39% in test [9].

On to `O=C(CN1CCCC1Cn1cccn1)NC1CCOCC1` (stereo not given), for which the Percent Effect is -0.811% in test [1]; 0% in [2]; -3.32% in test [3]; -1.02% in [4]; 0.772% with Trypanosoma cruzi; -2.38% in test [5]. Moreover, the Percent Effect was 13.6% in test [6]; -13.8% in the test listed under Homo sapiens; 1.59% in test [7]; -12.2% in [8]; -2.17% in test [9].

For `COCCN1C[C@@H](C)[C@@]2(COCCN(C(=O)Cc3ccccc3)C2)C1`, the Percent Effect in test [1] is -2.42%; in [2] it was 10.7%; in [3], 4.69%; in test [4] it was 6.89%; with Trypanosoma cruzi, 1.54%; in test [5] it was -54.7%. For the same compound, the Percent Effect in test [6] is 5.13%; in the test filed under Homo sapiens, -15.6%; in test [7], 5.21%; in [8] it was 12.5%; in [9] it was -7.47%.

Consider `Fc1cccc(CN2CCC(c3n[nH]c4ncccc34)CC2)c1F`, for which the Percent Effect in test [1] is -3.7%; in test [2], 9.46%; in test [3], 25.8%; in test [4], 6.41%; with Trypanosoma cruzi it was 7.71%; in test [5], -1.16%. The Percent Effect in test [6] is 18.2%; in the test listed under Homo sapiens, 18.6%; in test [7], 3.23%; in [8], 14.3%; in test [9], -10.6%.

With `Cn1cnnc1C1CCCN(C(=O)c2cnc3ccccc3n2)C1` (stereo not given), the Percent Effect was -5.29% in test [1]; -18.2% in test [2]; 6.07% in test [3]; 1.12% in [4]; 0.49% with Trypanosoma cruzi; -1.47% in test [5]. Further, the Percent Effect is 5.58% in test [6]; 17.6% in the test listed under Homo sapiens; 7.62% in [7]; 11.8% in [8]; -15.4% in test [9].
